Source: PubChem (National Center for Advancing Translational Sciences (NCATS))
FLuc inh: blocks Photinus pyralis firefly luciferase activity; purified firefly luciferase, luminescence, 8 min; P08659; Potency, µM (titrated, usually from 57.1 µM), most hits filed as inhibitors; 2.2% of 72,000 active; further: nearly all actives have a fitted effect of over 40% in size
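Inhibition of light generation by firefly luciferase from ATP and luciferin was profiled with concentration-response curves per sample, ATP held at 10 uM within the enzyme's linear range. Plates were read by luminescence after an 8-minute ambient incubation.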
Bst PK mod: alters activity of Bacillus stearothermophilus pyruvate kinase; purified pyruvate kinase, luminescence ATP production; ribose 5-phosphate activator present at AC10; Potency, µM; 1.2% of 51,000 active; in the data active means potency below about 11 µM;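 the screen sought inhibitors and activators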
GFP derepression: derepresses silenced GFP locus in mouse C127i cells; mouse C127i GFP locus derepression, cytometry, 30 h; Potency, µM (top dose mostly 46.1 µM); 0.09% of 68,000 active; AID 597
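Locus derepression in mouse mammary C127i cells whose integrated CMV-GFP reporter is normally silent; GFP expression after 30 h compound treatment was quantified by counting fluorescent cells.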
HBB splice mod: modulators of hemoglobin beta chain splicing. HBB splicing reporter cell assay, activation; EGFP reporter with mutant IVS2-654 intron; response scale: normalised to 500 nM splice-correcting PNA. Potency, µM (series often up to 46.1 µM), hits mostly activators. 0.06% of 65,000 active. AID 925
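HeLa cells stably expressing EGFP interrupted by mutant beta-globin intron 2 (IVS2-654), 500/well in 2% FCS. Treated with compound for 2 days at 37C. Splicing correction scored as total well GFP intensity (488 nm excitation, 500-520 nm emission); 500 nM antisense PNA served as control.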
UbGFP stabilizer: proteasome inhibitors stabilizing ubiquitin-GFP reporter; Ubiquitin-GFP reporter cells, proteasome inhibition, GFP fluorescence; response scale: untreated = 0%, 10 µM MG-132 = 100%; Potency, µM (doses to about 45.9 µM), usual class: activators; 67,000 tested, under 10 active; AID 526; active means well fitted activation curve with a large enough effect, not every such curve was filed as active
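Reporter cells (U2OS, ubiquitin-G76V-GFP fusion) are plated overnight, then treated 4 hr at 37 °C with compound titrations from 46 uM down to 2.9 nM. Activity is scaled against untreated cells and 10 uM MG-132.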
GBA activity: alters purified human glucocerebrosidase activity | 1.1% of 48,000 active | purified enzyme, resorufin glucoside fluorescence (screen aimed at inhibitors), 20 min | Potency, µM | P04062; in the data active means potency below about 15 µM;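 further: the screen sought inhibitors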
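Wild-type enzyme at 0.2 nM final in 50mM citric acid/KH2PO4, 10mM sodium taurocholate, 0.01% tween-20, pH 5.9, with resorufin beta-D-glucopyranoside at 30 uM final. Compounds titrated, 20 min at RT, red fluorescence read; AC50 from titration.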
A number is an active result; - = inactive; . = no result shown; ! = repeats disagree; [ ] = dose if it differs, or a comment. An excerpt weighted towards active compounds, which were near 3.3% of everything screened. Unless noted, the call rests on the fitted dose curve; in most records, active means well fitted curve in the direction sought with a large enough effect; inconclusive means small, poorly fitted or top-dose-only effect, or another doubt; inactive means no such curve, though single readings can be large; an effect the other way counts as inactive or inconclusive.

SMILES	FLuc inh	Bst PK mod	GFP derepression	HBB splice mod	UbGFP stabilizer	GBA activity
O=C1CCCN1CC#CCN1CCCC1	25µM!	.	-	-	-	.
COc1ccc(P2(=O)Nc3ccccc3N2)cc1	6.3µM	.	-	-[0.369 µM]	.	-
CN1C(=O)C(C2c3ccccc3C(=O)N2Cc2ccccc2)C(=O)N(C)C1=O (stereo not given)	-	-	-	-	-	12
O=C(CN1CCCC1=O)N1CCOCC1	-	-	-	-	-	-
Cc1ccc2c(c1)C1CN(C)CCC1N2S(=O)(=O)c1ccccc1 (stereo not given)	-	-	-	-	-	10
CN1C(=O)C(Cc2ccsc2)C(=O)N(C)C1=O	-	-	-	.	-	-
O=c1cccc2n1C[C@@H]1C[C@H]2CN2CCCC[C@H]12	-[11.4 µM]	.	-[9.22 µM]	.	-	.
COc1ccc(C=O)cc1	.	.	.	-	.	.
